Measurements from PubChem BioAssay AID588689 (Southern Research Specialized Biocontainment Screening …, 2011).
About 1,000 (0.29%) of roughly 340,000 compounds were called active. Cut-off read from the data, not from the text of the source: inconclusive = inhibition above about 29% without an active follow-up result; inactive = below that. These entries were drawn from the full list. Results with a measured potency or affinity are listed apart.

Molecular target: Genome polyprotein (Dengue virus type 2 (strain 16681-PDK53)) (UniProt P29991)
Test: Dengue-2 NS5 methyltransferase inhibitors, primary screen, biochemical, confirmation dose response (AID 588689)
Conditions: Dengue-2 NS5 methyltransferase capping enzyme assay, at 25 µM, stronger effect = higher value
[1] = measured here: pilot screen replicate inhibition

Compound | inhibition | inhibition [1] [%]
OCC(CO)(CO)n1cnnn1 | -8.59% (inactive) | –
Cc1ccnc(N/C=C(/NC(=O)c2ccccc2)C(=O)N/N=C\c2ccc(Cl)cc2)n1 | -3.09% (inactive) | –
O=C(COC(=O)c1ccc2c(c1)S(=O)(=O)N=C1CCCCCN12)NCc1cccs1 | -3.45% (inactive) | –
CCOC(=O)C1CCCN(S(=O)(=O)c2cc(OCC(N)=O)c(C)cc2Cl)C1 (centres undefined) | -5.68% (inactive) | –
CC(C)c1ccc(S(=O)(=O)c2nnn3c2nc(N2CCCCC2)c2ccccc23)cc1 | 1.47% (inactive) | –
CC(C)c1ccc(S(=O)(=O)c2nnn3c2nc(NCC2CCCO2)c2ccccc23)cc1 (centres undefined) | 0% (inactive) | –
O=C(/C=C/c1ccco1)Nc1ccc2c(c1)OCCO2 | -4.48% (inactive) | –
CCOC(=O)c1c(-c2ccc(C)cc2)csc1NC(=O)C1CC=CCC1C(=O)O (centres undefined) | 14.8% (inactive) | –
COC(=O)c1c(-c2ccc(C)cc2)csc1NC(=O)C1CC=CCC1C(=O)O (centres undefined) | 0% (inactive) | –
COC(=O)c1c(-c2ccccc2)csc1NC(=O)C1CC=CCC1C(=O)O (centres undefined) | -4.1% (inactive) | –
CCOC(=O)c1c(-c2ccc(F)cc2)csc1NC(=O)C1CC=CCC1C(=O)O (centres undefined) | 9.56% (inactive) | –
O=C(NC(=S)Nc1ccccc1Br)C1CC1 | 7.22% (inactive) | –
Cc1nc2cc(N3CCCCC3)c(NC(=O)c3cccnc3)cc2c(=O)n1Cc1ccccc1 | -0.81% (inactive) | –
Nn1c(SCC(=O)Nc2ccc(F)c(F)c2)nnc1C1CCCCC1 | -4.85% (inactive) | –
COC(=O)CSc1nnc(-c2ccc(S(=O)(=O)N3CCCC3)cc2)o1 | -3.25% (inactive) | –
Nc1nc2c(nc(SCc3ccccc3Br)n2[C@@H]2O[C@H](CO)[C@@H](O)[C@H]2O)c(=O)[nH]1 | -5.87% (inactive) | –
CCOc1ccc(NC(=S)N(CCc2c(C)[nH]c3ccc(C)cc23)Cc2ccncc2)cc1 | -0.7% (inactive) | –
O=C(CSc1nnc(-c2ccc(Cl)cc2)n1-c1ccccc1)N/N=C/c1ccccc1C(=O)O | -3.12% (inactive) | –
COc1ccc([C@H]2N[C@]3(CCCN(Cc4ccc(Cl)cc4)C3=O)[C@H]3C(=O)N(Cc4ccccc4)C(=O)[C@@H]23)cc1 | -3.98% (inactive) | –
CCOC(=O)c1c(NCc2ccc3c(c2)OCO3)c2ccccc2[nH]c1=O | -4.02% (inactive) | –
O=S(=O)(Nc1nc(-c2ccccc2)cs1)c1cc(Cl)ccc1Cl | 28.3% (inactive) | –
O=S(=O)(Nc1nccs1)c1cc(Cl)ccc1Cl | -13.7% (inactive) | –
S=C(Nc1ccc(Nc2ccccc2)cc1)Nc1ccccn1 | -0.82% (inactive) | –

Compound | inhibition | inhibition [1] [%]
COc1ccc(-c2cc(=O)c3ccccc3n2C)cc1 | -9.65% (inactive) | –
COc1ccc(N2C(=O)C(Cl)=C(Nc3ccccc3OC)C2=O)cc1 | 1.45% (inactive) | –
CCOc1ccc(N2C(=O)C(Cl)=C(Nc3ccccc3O)C2=O)cc1 | 31% (inactive) | –
Cc1cccc(/C=N/n2c(C)cc(C)c(C#N)c2=O)c1 | -3.26% (inactive) | –
O=C1NC(=S)N/C1=C/c1cccn1-c1ccc([N+](=O)[O-])cc1 | 0% (inactive) | –
O=C(O)c1cccc(-n2cccc2C=C2C(=O)c3ccccc3C2=O)c1 | 12.5% (inactive) | –
O=C1C(=Cc2cccn2-c2ccccc2)C(=O)c2ccccc21 | 5.2% (inactive) | –
O=Cc1cccn1-c1ccc(O)cc1 | -5.89% (inactive) | –
CCC(OC(=O)CNS(=O)(=O)c1ccccc1)C(=O)c1ccccc1 (centres undefined) | 5.35% (inactive) | –
COc1ccc2c(c1OC)C(=O)N1C(C(=O)O)Cc3c([nH]c4ccccc34)C21 (centres undefined) | -3.23% (inactive) | –
CCOc1cc(NC(=S)NCCCN2CCOCC2)c(OCC)cc1NC(=O)c1cccc(C)c1 | 3.64% (inactive) | –
O=S(=O)(CCSc1ccc(C(F)(F)F)cn1)c1ccccc1 | -9.27% (inactive) | –
O=C(NCc1ccco1)c1ccc(CS(=O)Cc2cccc(Cl)c2)o1 (centres undefined) | 2.71% (inactive) | –
NNc1nc(-c2ccccc2)c2cc(Cl)ccc2n1 | 4.62% (inactive) | –
COCCN(CC(=O)Nc1cccc(C)c1C)C(=O)C1(c2ccc(Cl)cc2)CCC1 | -0.37% (inactive) | –
O=C1CCCC2=C1C(c1ccc(Br)cc1)c1c([nH]c(=S)[nH]c1=O)N2 (centres undefined) | 15.2% (inactive) | –
Cc1ccc(C2C3=C(CCCC3=O)Nc3[nH]c(=S)[nH]c(=O)c32)cc1 (centres undefined) | -5.01% (inactive) | -6.68
O=c1cc(CCc2ccccc2)oc2cccc(O)c12 | -3.62% (inactive) | –
CC(C)(C)C(=O)CN1C(=O)NC2(CCc3ccccc32)C1=O (centres undefined) | -0.65% (inactive) | –
COc1cccc(-c2nc(CS(=O)(=O)CC(=O)N3CCc4ccccc4C3)c(C)o2)c1 | 6.54% (inactive) | –
CNc1ccccc1C(=O)OC | 2.17% (inactive) | –
CC1(C)CC(=O)C(C(c2ccco2)C2C(=O)CC(C)(C)CC2=O)C(=O)C1 | 37.4% (inactive) | 17.1
CC1(C)CC(=O)C(N=Nc2ccc(OC(F)F)cc2)=C(O)C1 | 10.8% (inactive) | –

Compound | inhibition | inhibition [1] [%]
CC1(C)CC(=O)C(C(c2ccncc2)C2C(=O)CC(C)(C)CC2=O)C(=O)C1 | 5.41% (inactive) | –
COc1cccc(C(C2=C(O)CC(C)(C)CC2=O)C2C(=O)CC(C)(C)CC2=O)c1 (centres undefined) | -1.95% (inactive) | –
CC1(C)CC(=O)C(C(C#Cc2ccccc2)C2=C(O)CC(C)(C)CC2=O)=C(O)C1 | -2.82% (inactive) | –
CC1(C)CC(=O)C(C(C2=C(O)CC(C)(C)CC2=O)c2ccco2)C(=O)C1 (centres undefined) | -52.5% (inactive) | –
CC1(C)CC(=O)C(C(C2=C(O)CC(C)(C)CC2=O)c2cccc(O)c2)C(=O)C1 (centres undefined) | 0.68% (inactive) | -19.3
CC1(C)CC(=O)C(Br)=C(O)C1 | -10.3% (inactive) | –
O=C(O)c1cnc(-c2ccccc2)nc1Sc1ccc(Cl)cc1Cl | 4.03% (inactive) | –
Cc1cccc(C2=NN(c3ccccc3)[C@@H](C(=O)N3CCOC3=O)[C@@H]2C)c1 | -1.32% (inactive) | 4.88
CCOC(=O)c1cc(=O)nc(N)s1 | -4.03% (inactive) | –
O=C(COc1ccc([N+](=O)[O-])cc1)NCC(c1cccs1)N1CCOCC1 (centres undefined) | 4.32% (inactive) | –
CC(C)(C)OC(=O)N1CCC(CC2CC(c3ccccc3)=NO2)(C(=O)O)CC1 (centres undefined) | -3.93% (inactive) | –
O=S(=O)(Nc1ccccc1N1CCCCC1)c1ccccc1 | 1.3% (inactive) | –
S=C(Nc1ccc(Br)cc1Cl)N1CCCC1 | -2.6% (inactive) | –
COc1ccc(C2=CC(=O)C[C@H](c3ccc(OC)c(OC)c3)C2)cn1 | -0.4% (inactive) | –
O=C(O)CN1CCN(Cc2cccc(Cl)c2)C1=O | -1.31% (inactive) | –
CC1(C)CC(=O)C(CC2=C(O)CC(C)(C)CC2=O)C(=O)C1 | -33.8% (inactive) | –
CCCC(C1=C(O)CC(C)(C)CC1=O)C1C(=O)CC(C)(C)CC1=O (centres undefined) | -11.2% (inactive) | –
CC(C)c1cc(C(=O)NCc2cccnc2)no1 | 1.6% (inactive) | –
O=C(NNc1ccccc1[N+](=O)[O-])Nc1ccccc1 | -1.39% (inactive) | –
COc1cc(NC(=O)CSc2ncnc3sc4c(c23)CCCC4)c(C(=O)O)cc1OC | -3.33% (inactive) | –
CC1CCc2c(sc3ncnc(SCC(=O)Nc4ccc(C(=O)O)cc4)c23)C1 (centres undefined) | -4.98% (inactive) | –
COCCNC(=O)C(=O)c1c(-c2ccccc2)[nH]c2ccccc12 | 1.52% (inactive) | –
O=C(Nc1ccc(S(=O)(=O)N2CCOCC2)cc1)c1ccc2c(c1)S(=O)(=O)c1ccccc1C2=O | -4.52% (inactive) | –

Compound | inhibition | inhibition [1] [%]
O=C(Nc1cc(S(=O)(=O)N2CCOCC2)ccc1N1CCCC1)c1ccc2c(c1)S(=O)(=O)c1ccccc1C2=O | -7.41% (inactive) | –
COCc1nc(-c2cc(Br)ccc2OC)no1 | -4.06% (inactive) | –
CCn1c(O)c(C=Nc2ccccc2)oc1=S | -8.34% (inactive) | –
Cc1nc2ccc(NC(=O)c3ccc(Cl)c([N+](=O)[O-])c3)cc2s1 | -4.44% (inactive) | –
Cc1nc2ccc(NC(=O)c3ccc([N+](=O)[O-])cc3[N+](=O)[O-])cc2s1 | -5.18% (inactive) | –
COc1cccc(NC(=S)N2CCC(c3ccc(C)cc3)C2)c1 (centres undefined) | -1.96% (inactive) | –
COc1ccc(CCNC(=O)c2nnn(CC(=O)Nc3c(C)cc(C)cc3C)c2N)cc1OC | -7.1% (inactive) | –
CC1(C)CC(=O)C(C(c2ccccc2F)C2C(=O)CC(C)(C)CC2=O)C(=O)C1 | 22.6% (inactive) | –
COc1ccc(NC(=O)c2ccc(COCC(F)(F)F)cc2)cc1OC | -2.91% (inactive) | –
COc1cc(C(O)C(=O)O)ccc1O (centres undefined) | -7.33% (inactive) | –
CCOc1ccc(CC(=O)C2C(=O)CC(C)(C)CC2=O)cc1OCC | -13.1% (inactive) | –
COc1cc(C(C2C(=O)CC(C)(C)CC2=O)C2C(=O)CC(C)(C)CC2=O)ccc1OC(C)=O | -2.35% (inactive) | –
COc1ccc(N2C(=O)CC(C)(C)CC2=O)cc1OC | 0% (inactive) | –
COc1cc(NC(=O)c2ccc(COCC(F)(F)F)o2)cc(OC)c1OC | 0% (inactive) | –
O=C(/C=C1\SC(=O)NC1=O)Nc1ccc(F)cc1 | 0% (inactive) | –
Cc1cc(Br)ccc1NC(=O)CNC(=O)CSc1n[nH]c(N)n1 | -4.68% (inactive) | –
O=C(COC(=O)c1cc(Cl)ccc1O)Nc1cc(C(F)(F)F)ccc1N1CCOCC1 | -3.11% (inactive) | –
CCCN1Cc2cccc(C(=O)NCCc3cccc(C)c3)c2C1=O | 3.25% (inactive) | –
COc1cc(C2CC(=O)OC3=C2C(=O)CC(C)(C)C3)cc(OC)c1OC (centres undefined) | 2.26% (inactive) | –
COc1cc(NC2=CC(=O)CC(C)(C)C2)cc(OC)c1OC | 1.61% (inactive) | –
CCOc1ccc(S(=O)(=O)NC(C)(C)C)cc1-c1nc2c(C(C)(C)C)nn(C)c2c(=O)[nH]1 | -2.73% (inactive) | –
